Laboratory results published in PubChem BioAssay (NCATS).
Values joined by “and” are separate entries in the source; they are usually repeats but may differ in a detail not shown here. Identical values can stand only once. Results filed as inconclusive are left out. Active and inactive are the calls of the source. Unless noted, no rule for the calls is given here.

Assay: qHTS assay for cell viability of the p53RE-bla HCT-116 cell line (AID 743292; active = well fitted cell-killing curve with a large enough effect; also: nearly all actives have a fitted effect of over 55% in size; also: potency is read from the fitted curve at half-maximal effect; as to activity change, negative = cytotoxicity: % is scaled to controls: 0 for no effect and ±100 for the full control effect)
Details: p53RE-bla HCT-116 viability, ATP luminescence, 16 h; series mostly up to 95 µM; activity change, negative = cytotoxicity: at the top concentration
Outline: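 ATP-based luminescent viability (CellTiter-Glo, 30 min RT) after 16 h compound treatment at 37 C of p53RE-bla HCT-116 cells, seeded at 4,000 cells/well and rested 5 h before dosing.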

Structure (SMILES) | Potency | activity change, negative = cytotoxicity
Nc1nc(N)c2nc(CNc3ccc(C(=O)NC(CCC(=O)O)C(=O)O)cc3)cnc2n1 (stereo not given) | 89.1 nM (active) | –
C[C@]12C=CC(=O)C=C1CC[C@@H]1[C@@H]2C(=O)C[C@@]2(C)[C@H]1CC[C@]2(O)C(=O)CO | – | 10.6% (inactive)
COc1ccc2cc3[n+](cc2c1OC)CCc1cc2c(cc1-3)OCO2 | – | -10.6% (inactive)

Assay: qHTS profiling for inhibitors of Plasmodium falciparum (3D7) proliferation (AID 743322);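 also: infected erythrocytes exposed to compound for 72 h before lysis; 100% = DMSO vehicle wells and 0% = 0.29 µM artemisinin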
Details: P. falciparum 3D7 proliferation; at 28.7 µM (top of the series)
Outline: (§1)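 Parasite DNA was quantified by SYBR Green I fluorescence (ex 485, em 535 nm) after overnight lysis in saponin/Triton buffer at room temperature. Cultures at 0.3% parasitemia and 2.5% hematocrit were first exposed to compound for 72 h at 37 C; signals were normalised to artemisinin (0.29 uM) and vehicle wells.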

Structure (SMILES) | remaining parasite growth % (stronger effect = lower value)
CC1=CC(=O)c2ccccc2C1=O | 0.179%
COc1cc2nc(N3CCCN(C)CC3)nc(NC3CCN(Cc4ccccc4)CC3)c2cc1OC | 0.848%
COc1cc2c(Nc3ccc(Br)cc3F)ncnc2cc1OCC1CCN(C)CC1 | -1.51%
CNC(=O)c1cc(Oc2ccc(NC(=O)Nc3ccc(Cl)c(C(F)(F)F)c3)cc2)ccn1 | 31.5% and 9.84%

Assay: qHTS profiling for inhibitors of Plasmodium falciparum (DD2) proliferation (AID 743323)
Details: lower = more inhibition; at 28.7 µM (top of the series)
Outline: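 P. falciparum Dd2-infected erythrocytes (0.3% parasitemia, 2.5% hematocrit) exposed 72 h at 37 C, 5% CO2. Lysis with SYBR Green, overnight at room temperature, fluorescence 485/535 nm; normalized to 0.29 uM artemisinin and DMSO.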

Structure (SMILES) | activity, percent of control
CC1=CC(=O)c2ccccc2C1=O | 0.841%
COc1cc2nc(N3CCCN(C)CC3)nc(NC3CCN(Cc4ccccc4)CC3)c2cc1OC | 0.575%
COc1cc2c(Nc3ccc(Br)cc3F)ncnc2cc1OCC1CCN(C)CC1 | 3.65%
CNC(=O)c1cc(Oc2ccc(NC(=O)Nc3ccc(Cl)c(C(F)(F)F)c3)cc2)ccn1 | 29.9% and 20%

Assay: qHTS profiling of the MIPE4 collection as inhibitors of Plasmodium falciparum (3D7) proliferation (AID 743344);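 also: scaled between DMSO vehicle wells and 0.29 µM artemisinin as full inhibition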
Details: P. falciparum 3D7 in erythrocytes, SYBR Green DNA fluorescence, 72 h; at 28.5 µM (top of the series) unless noted
Outline: as §1

Structure (SMILES) | parasite growth, % of DMSO control
COC(c1ccccc1)(c1ccccc1)[C@H](Oc1nc(C)cc(C)n1)C(=O)O | 102%
N[C@@H](C(=O)N[C@@H]1C(=O)N2C(C(=O)O)=C(Cl)CS[C@H]12)c1ccccc1 | 80.9%
OCc1ccc(-c2nn(Cc3ccccc3)c3ccccc23)o1 | 74.2%
CS(=O)(=O)c1ccc([C@@H](O)[C@@H](CO)NC(=O)C(Cl)Cl)cc1 | 40.4%
O=c1oc2c(O)c(O)cc3c(=O)oc4c(O)c(O)cc1c4c23 | 4.91%
CCCCCCNC(=O)n1cc(F)c(=O)[nH]c1=O | 59%
CC(=O)[C@H]1CC[C@H]2[C@@H]3CC=C4C[C@@H](O)CC[C@]4(C)[C@H]3CC[C@]12C | 89.9%
CCCc1nc(C)c2c(=O)[nH]c(-c3cc(S(=O)(=O)N4CCN(CC)CC4)ccc3OCC)nn12 | 6.01%
CN1CCCC(n2nc(Cc3ccc(Cl)cc3)c3ccccc3c2=O)CC1 (stereo not given) | 5.72%
CCOc1cc(N)c(Cl)cc1C(=O)NCC1CN(Cc2ccc(F)cc2)CCO1 (stereo not given) | 105%
COCCCOc1cc(C[C@@H](C[C@H](N)[C@@H](O)C[C@H](C(=O)NCC(C)(C)C(N)=O)C(C)C)C(C)C)ccc1OC | 40.6%
CO[C@@]12[C@H](COC(N)=O)C3=C(C(=O)C(C)=C(N)C3=O)N1C[C@@H]1N[C@@H]12 | 6.13%
COc1cc2nc(N3CCCN(C)CC3)nc(NC3CCN(Cc4ccccc4)CC3)c2cc1OC | 4.4%
COc1nc(N)nc2c1ncn2[C@@H]1O[C@H](CO)[C@@H](O)[C@@H]1O | 77.9%
Nc1nc(N)c2nc(CNc3ccc(C(=O)NC(CCC(=O)O)C(=O)O)cc3)cnc2n1 (stereo not given) | 25%
CCOC(=O)c1ccc(C#Cc2ccc3c(c2)C(C)(C)CCS3)nc1 | 36.2%
O=C(O)c1cccnc1 | 91.9%
COc1cc2c(Nc3ccc(Br)cc3F)ncnc2cc1OCC1CCN(C)CC1 | 5.79%
CNC(=O)c1cc(Oc2ccc(NC(=O)Nc3ccc(Cl)c(C(F)(F)F)c3)cc2)ccn1 | 15.4%
CCC(=O)O[C@]1(C(=O)SCF)[C@H](C)C[C@H]2[C@@H]3C[C@H](F)C4=CC(=O)C=C[C@]4(C)[C@@]3(F)[C@@H](O)C[C@@]21C | 47.5%
C[C@]12C=CC(=O)C=C1CC[C@@H]1[C@@H]2C(=O)C[C@@]2(C)[C@H]1CC[C@]2(O)C(=O)CO | 93.3% [at 9.64 µM]
COc1ccc(-c2ccc3cc(C(=O)O)ccc3c2)cc1C12CC3CC(CC(C3)C1)C2 | 66.2%
Nc1nc(=S)c2[nH]cnc2[nH]1 | 93.4%
CC(C)(C)NC(=O)[C@H]1CC[C@H]2[C@@H]3CC[C@H]4NC(=O)C=C[C@]4(C)[C@H]3CC[C@]12C | 60.2%
